A selection: hits, their analogues and other compounds. The true share with any hit is near 4.3%.
FAS-TE inh – FAS thioesterase domain inhibitors, primary screen, biochemical, fluorescence intensity, uHTS | Fatty acid synthase (Homo sapiens), P49327 | recombinant FAS-TE, OMFH fluorogenic substrate, fluorescence endpoint | inhibition, % at 15 µM | 0.67% of 360,000 active;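 active = compounds whose normalised, plate-corrected inhibition of enzyme fluorescence in the single-dose primary screen is 50% or more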
NR3A LBD binder – binders of NR3A ligand-binding domain, primary screen, biophysical, differential scanning fluorimetry, uHTS; Glutamate receptor ionotropic, NMDA 3A (GRIN3A) ligand-binding domain; NR3A LBD differential scanning fluorimetry, Tm shift; 0% = protein alone, 100% = glycine-bound protein; Tm shift relative to glycine control, % at 25 µM; 2.5% of 340,000 active; AID 1259313, 2017;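 active = melting temperature shift of at least 10% of the positive control shift, at one fixed dose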
ADAM10 inh – human ADAM10 inhibitors, primary screen, biochemical, QFRET, HTS; Disintegrin and metalloproteinase domain-containing protein 10 (Homo sapiens), O14672; inhibition, % at 7 µM; recombinant ADAM10, EDANS/DABCYL FRET peptide cleavage, 3 h; 0.62% of 370,000 active; AID 720582, 2013;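 active = inhibition above a per-campaign cutoff equal to the mean of compounds falling between control-based bounds plus 3 SD, cut at about 20% in these data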
HGIII-sPLA2 inh – human group III sPLA2 inhibitors, primary screen, biochemical, QFRET, BODIPY PC-A2 liposome substrate; Group 3 secretory phospholipase A2 (Homo sapiens), Q9NZ20; QFRET BODIPY PC-A2 liposome hydrolysis, fluorescence; inhibition, % at 12.2 µM; 0.56% of 370,000 active; AID 743126, 2013;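 active = inhibition above mean plus 3 SD of compounds lying within the high and low control bounds, cut at about 19% in these data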
ADAM17 inh – ADAM17 inhibitors, primary screen, biochemical, QFRET. Disintegrin and metalloproteinase domain-containing protein 17 (Homo sapiens), P78536. recombinant ADAM17, EDANS/DABCYL FRET peptide cleavage. inhibition, % at 6.95 µM. 0.83% of 370,000 active;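 active = inhibition above the mean of compounds lying between control limits plus 3 SD, set per campaign, cut at about 8.5% in these data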
hGIII sPLA2 conf – human group III sPLA2 inhibitors, confirmation, biochemical, QFRET, triplicate; inhibition, % at 12.2 µM; 34% of 2,000 active; AID 743280, 2014; recombinant hGIII-sPLA2, BODIPY PC-A2 QFRET fluorescence; shares compounds with HGIII-sPLA2 inh;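 active = mean inhibition across triplicates above the hit cutoff set in the earlier primary screen, cut at about 19% in these data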
BODIPY interf – 535nm fluorescence optical interference, confirmation, artefact control for HGIII-sPLA2 inhibitor project, biochemical, QFRET; shares compounds with HGIII-sPLA2 inh; BODIPY FL product fluorescence interference; inhibition, % at 12.2 µM; 8.5% of 2,000 active; AID 743282, 2014;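 active = average inhibition above the solvent-only control mean plus 3 SD, cut at about 6% in these data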
BODIPY interf DR – 535nm fluorescence optical interference, dose response, artefact control for HGIII-sPLA2 inhibitor project, biochemical, QFRET; BODIPY FL product fluorescence interference, cell-free; 240 tested, under 10 active; IC50, µM; shares compounds with HGIII-sPLA2 inh;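 active = IC50 at or below 10 µM; inactive = IC50 above 10 µM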
Large screens that a line does not name were inactive (follow-up assays come after a bar, where shown).

Cc1ccc(NC(=S)NNC(=O)c2nn(C)cc2Cl)cc1	HGIII-sPLA2 inh 34 | hGIII sPLA2 conf 44 | BODIPY interf inactive | BODIPY interf DR inactive
O=C(CNC1CCCC1)Nc1cc(Cl)ccc1[N+](=O)[O-]	HGIII-sPLA2 inh 21 | hGIII sPLA2 conf inactive | BODIPY interf inactive
Cc1ccc(OCc2nnc(SCC(=O)Nc3ccc4c(c3)OCO4)n2Cc2ccco2)cc1	none (no result: FAS-TE inh, NR3A LBD binder)
c1ccc(C(Cc2nc(-c3cccnc3)no2)c2ccccc2)cc1	none
C=CCN1C(=O)[C@@H](CC(=O)NCCCN2CCCC2=O)[C@]2(C(=O)OCC)CCCCC/C=C/12	none (no result: FAS-TE inh, NR3A LBD binder)
COc1ccc(C(C)C)cc1-c1cccc2nncn12	HGIII-sPLA2 inh 21 (no result: NR3A LBD binder) | hGIII sPLA2 conf inactive | BODIPY interf inactive
Cc1cccc(CCNC(=O)CSc2nc3c([nH]2)c(=O)n(C)c(=O)n3C)c1	none (no result: FAS-TE inh, NR3A LBD binder)
Cc1onc(-c2ccccc2)c1C(=O)NN=Cc1cc(Cl)cc(Cl)c1O	HGIII-sPLA2 inh 22 (no result: FAS-TE inh, NR3A LBD binder) | hGIII sPLA2 conf inactive | BODIPY interf 11
O=[N+]([O-])c1cc2c(c([N+](=O)[O-])c1)Nc1ccccc1O2	HGIII-sPLA2 inh 21 (no result: NR3A LBD binder) | hGIII sPLA2 conf 45 | BODIPY interf 12
COC(=O)c1cc2c(c3c4ccccc4n(S(=O)(=O)c4ccc(C)cc4)c13)C(=O)N(C)C2	none (no result: FAS-TE inh, NR3A LBD binder)
CCOC(=O)c1sc(NC(=S)NC(=O)c2ccco2)nc1C	HGIII-sPLA2 inh 27 | hGIII sPLA2 conf inactive | BODIPY interf inactive
O=C1c2ccccc2C(=O)c2c1ccc1c(=O)n(-c3ccccc3)[nH]c21	HGIII-sPLA2 inh 26.2 | hGIII sPLA2 conf 20.0 | BODIPY interf inactive
CCc1ccccc1NC(=S)NC1CC2CCC(C1)N2Cc1ccco1 (configuration not stated)	HGIII-sPLA2 inh 21 | hGIII sPLA2 conf inactive | BODIPY interf inactive
Cc1cccc(C(=O)NNC(=S)NC(=O)c2cccs2)c1	HGIII-sPLA2 inh 28 | hGIII sPLA2 conf 27 | BODIPY interf inactive
O=C1C[C@H](c2ccc3ccccc3c2)N=C2N1/C(=C\c1ccccc1)[C@@H](c1ccccc1C(F)(F)F)N2Cc1ccc2c(c1)OCO2	none (no result: FAS-TE inh, NR3A LBD binder)
N#CCC1(O)C(=O)Nc2ccccc21 (configuration not stated)	none (no result: FAS-TE inh, NR3A LBD binder)
O=C(NNc1nc(-c2ccccc2)cs1)c1cccs1	HGIII-sPLA2 inh 33.4 | hGIII sPLA2 conf 49.4 | BODIPY interf 11.5
CC(C)C[C@H](NC(C)(C)C(=O)NC1CCCCC1)C(=O)NCCc1c[nH]c2ccccc12	none (no result: FAS-TE inh, NR3A LBD binder)
COc1ccc(S(=O)(=O)N2CCC(c3nc4ccccc4o3)CC2)c(OC)c1	none (no result: FAS-TE inh, NR3A LBD binder)
Cc1cccc2sc(NC(=O)c3ccc(OCC4CCCO4)cc3)nc12 (configuration not stated)	none
Cc1ccc(-n2c(-c3ccccc3)c[nH]c2=S)cc1	HGIII-sPLA2 inh 20 | hGIII sPLA2 conf 27 | BODIPY interf inactive
COc1ccc2c(c1)[C@H]1[C@H](CO2)[C@H](c2ccccc2)[C@]2(C)C(=O)Nc3ccccc3C(=O)N12	none
N#Cc1ccc(Cn2ccc3ccc(-c4ccc5ccn(C(=O)C6CCC6)c5c4)cc32)cc1	none (no result: FAS-TE inh, NR3A LBD binder)
Cc1ccc(NC(=S)NNC(=O)c2cnccn2)cc1	HGIII-sPLA2 inh 30 (no result: FAS-TE inh, NR3A LBD binder) | hGIII sPLA2 conf 27 | BODIPY interf inactive
O=C(OC[C@@H]1CCCN2CCCC[C@H]12)c1cc2ccccc2oc1=O	HGIII-sPLA2 inh 20 | hGIII sPLA2 conf inactive | BODIPY interf inactive
CCCCc1n[nH]c(=S)n1Cc1ccccc1	none
O=C(c1ccccc1C(F)(F)F)N1CCC(Oc2cccnc2)CC1	none (no result: FAS-TE inh, NR3A LBD binder)
CC(C)N(Cc1cn(Cc2ccccc2)nn1)S(=O)(=O)c1ccc(F)cc1Br	none (no result: FAS-TE inh, NR3A LBD binder)
CCOC(=O)[C@@]12CCCC3=C1N(CCC3)C(=O)[C@H]2CC(=O)NCc1cccc(C(F)(F)F)c1	none (no result: FAS-TE inh, NR3A LBD binder)
NC(=S)Cc1ccc(Cl)cc1Cl	none
COC(=O)[C@H](Cc1ccccc1)N1C[C@@H](N2CCC[C@H]2C)CS1(=O)=O	none (no result: FAS-TE inh, NR3A LBD binder)
Cc1cc(C)cc(S(=O)(=O)N2CCN(c3nc(-c4cccs4)nc4ccccc34)CC2)c1	none (no result: FAS-TE inh, NR3A LBD binder)
Cc1cccc(C(=O)NNC(=S)NC(=O)c2ccccc2)c1	HGIII-sPLA2 inh 23 | hGIII sPLA2 conf 36 | BODIPY interf inactive | BODIPY interf DR inactive
CN(C)CC(C)(C)CN=Cc1c(O)[nH]c2ccccc12	HGIII-sPLA2 inh 19.3 | hGIII sPLA2 conf inactive | BODIPY interf inactive
COC(=O)[C@]1(C)CN(C(=O)OC(C)(C)C)C2=C1C(=O)C[C@@](C)(C(=O)OC(C)(C)C)C2	none (no result: FAS-TE inh, NR3A LBD binder)
CC(=O)Nc1ccc(NC(=O)Nc2ccc(C)cc2C)cc1	none
CC1(C(=O)NS(=O)(=O)c2cccc(F)c2)CCN1C(=O)Cc1ccc(-c2ccccc2)cc1 (configuration not stated)	none (no result: NR3A LBD binder)
Cc1ccc(CNC(=O)C2CCCN(c3nc4ccccc4o3)C2)cc1 (configuration not stated)	HGIII-sPLA2 inh 19.5 | hGIII sPLA2 conf inactive | BODIPY interf inactive
COc1cc(OC)c(C2C(C#N)=C(C)NC(C)=C2C#N)c(C(=O)O)c1	HGIII-sPLA2 inh 23.7 | hGIII sPLA2 conf inactive | BODIPY interf inactive
O=S(=O)(c1cccc(-c2n[nH]c(=S)n2-c2cccc(C(F)(F)F)c2)c1)N1CCOCC1	none
Clc1ccc(N=NN2CCOCC2)cc1	HGIII-sPLA2 inh 19 | hGIII sPLA2 conf inactive | BODIPY interf inactive
N#CC(C#N)c1ccnc2ccccc12	HGIII-sPLA2 inh 19 (no result: NR3A LBD binder) | hGIII sPLA2 conf inactive | BODIPY interf inactive
Cc1ccc(OCCN2CCN(C)CC2)c([N+](=O)[O-])c1	HGIII-sPLA2 inh 22 | hGIII sPLA2 conf inactive | BODIPY interf inactive
CO/N=C1\CCn2c1c(C)c1ccccc12	HGIII-sPLA2 inh 19.8 | hGIII sPLA2 conf inactive | BODIPY interf inactive
CCCCCCNC(=O)C1CSCCS(=O)(=O)N1Cc1ccc(OC)cc1 (configuration not stated)	none (no result: FAS-TE inh, NR3A LBD binder)
N#Cc1ccc(/C=C2\CC3(OC(=O)c4ccc(F)cc4)CCCN2C3)cc1 (configuration not stated)	none (no result: FAS-TE inh, NR3A LBD binder)
S=C(Nc1ccccc1)Nc1nc2ccccc2n1CCOc1ccccc1	HGIII-sPLA2 inh 21 | hGIII sPLA2 conf 25 | BODIPY interf inactive
COc1ccc2nc(NNC(=O)C3COc4ccccc4O3)sc2c1 (configuration not stated)	HGIII-sPLA2 inh 22 | hGIII sPLA2 conf inactive | BODIPY interf inactive
